# PP1 counter – PP1-alpha (human) inhibition in PP5 counter-screen. purified PP1alpha, OMFP fluorescence. inhibition, % at 6.7 µM. 0.9% of 320,000 active;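 active means inhibition above the mean inhibition of all tested compounds plus 3 SD, computed separately for each screening campaign, cut at about 15% in these data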
# Target sequence (P62136 whole entry, looked up): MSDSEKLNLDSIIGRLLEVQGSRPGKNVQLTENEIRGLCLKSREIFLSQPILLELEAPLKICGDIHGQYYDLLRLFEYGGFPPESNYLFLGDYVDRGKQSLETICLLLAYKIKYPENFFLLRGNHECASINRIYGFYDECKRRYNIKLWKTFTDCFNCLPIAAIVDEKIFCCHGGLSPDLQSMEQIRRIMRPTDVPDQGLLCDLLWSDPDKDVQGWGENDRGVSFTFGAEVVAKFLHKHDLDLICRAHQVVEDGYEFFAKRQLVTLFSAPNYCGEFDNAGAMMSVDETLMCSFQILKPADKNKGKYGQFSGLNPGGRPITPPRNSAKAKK
# Calb FLC – affects C. albicans growth with fluconazole | C. albicans CaCi-2 (fluconazole-resistant clinical isolate) + fluconazole, Alamar Blue growth, 48 h | growth inhibition, % (concentration not given with the values) | 0.57% of 300,000 active;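 active means growth inhibition above about 58% in most replicates, limit read from the data, passing the limit was not always enough; inconclusive means exactly half the replicates above a set limit; inactive means most replicates below a set limit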;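 further: all wells also contain fluconazole at 8 µg/ml as a sub-toxic cotreatment; 0% = median of DMSO wells and 100% = median of geldanamycin control wells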
# CSC inhib – cancer stem cell inhibition; cancer stem cell-like cells viability, luminescence; 1.1% of 300,000 active; inhibition, % at 7.5 µM; in the data active means inhibition above about 75%; inconclusive means no clear call, values can overlap the other calls; tested in HMLE shEcad cells
# ALR inh – inhibitors of human sulfhydryl oxidase ALR. P55789. purified ALR, DTT oxidation, H2O2 HRP-luminol luminescence. inhibition, % (concentration not given with the values). 3.8% of 290,000 active;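 active means mean replicate inhibition above about 79%, with every replicate also reaching it, limit read from the data; inconclusive means only one of the two criteria met; inactive means mean below limit and not every replicate reaching it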
# Target sequence (P55789 whole entry, looked up): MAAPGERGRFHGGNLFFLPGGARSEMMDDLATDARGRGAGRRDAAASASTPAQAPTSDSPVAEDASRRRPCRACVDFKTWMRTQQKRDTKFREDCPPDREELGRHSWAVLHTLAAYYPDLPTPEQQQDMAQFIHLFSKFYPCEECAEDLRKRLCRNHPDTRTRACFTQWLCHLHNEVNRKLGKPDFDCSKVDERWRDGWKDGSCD
# PP5 inh – PP5 (human) phosphatase inhibition; purified PP5c, OMFP substrate fluorescence; inhibition, % at 6.7 µM; 0.18% of 320,000 active; P53041;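 active means inhibition above the campaign's mean inhibition across all tested compounds plus 3 SD, cut at about 9.5% in these data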;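 further: 0% = DMSO only and 100% = 100 µM cantharidin control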
# * hit, by the source's call; ? = inconclusive; · = not tested or not shown. Sampled rows, rich in hits. Any-hit rate of the full collection: about 5.4%.
SMILES,PP1 counter,Calb FLC,CSC inhib,ALR inh,PP5 inh
CCOC(=O)CSc1nc(C)c(C(C)=O)cc1C(N)=O,-6,20,-10,-4,-2
Cc1ccc(SCc2c(C#N)c3ccccc3n2C)cc1,3,2,-4,99*,4
COc1ccc2cnnc(SCC(=O)Nc3ccc(C(=O)O)cc3)c2c1OC,-2,-5,-2,99*,-2
CCc1nnc(NC(=O)Cn2nnc(-c3ccccc3F)n2)s1,0,22,-11,-3,0
Oc1ccccc1C=Nc1ccccc1-c1nc2ccccc2[nH]1,3,3,8,34,1
CC1(C)SC2c3ccccc3C(=O)N2[C@@H]1C(=O)NC1CC1 (stereo partly drawn),-3,-2,-5,-1,-2
C/C(N)=C(/C#N)C(=O)CSc1cc(C)c2cc(C)cc(C)c2n1,2,-21,22,96*,3
CC(C)CC(=O)O/N=C1\C(=O)N(Cc2ccc(Cl)cc2)c2ccc([N+](=O)[O-])cc21,17*,-31,·,-6,3
O=C(NC(=S)NNC(=O)c1ccccc1[N+](=O)[O-])c1ccccc1,3,-3,·,96*,1
COc1cc(C(=O)Nc2ccc(F)cc2Cl)ccc1OCC(=O)N1CCOCC1,-5,2,-12,-3,0
CCC1C/C(=C\c2cc(OC)c(OC)cc2OC)C(=O)/C(=C/c2cc(OC)c(OC)cc2OC)C1 (stereo not drawn),-1,0,6,-16,2
Cn1c(CCCNC(=O)c2cccs2)nc2ccccc21,-4,-10,-10,-3,0
O=C(O)CN1C(=O)/C(=C\c2cccc(OCc3ccc(Cl)cc3Cl)c2)SC1=S,·,36,42,99*,·
CCc1nc(N2CCC(C)CC2)c2oc3ccccc3c2n1,-3,-11,?,-3,1
O=C1Nc2ccc(Br)cc2C1(O)c1ccccc1 (stereo not drawn),-4,2,6,-5,0
COc1cc(C)c(Cl)c(C)c1S(=O)(=O)NCc1ccc2c(c1)OCO2,1,1,-18,2,2
Cc1sc2ncnc(SCc3ccc(C(=O)O)cc3)c2c1C,-2,-4,4,-2,-1
O=C(O)c1cc(-c2ccccc2)nc2nc(N3CCCCC3)sc12,-1,6,2,80*,0
COc1ccc(-c2cc3ccc(O)cc3oc2=O)cc1,1,-3,59,15,1
c1cc2cc(-c3c(-c4ccc5c(c4)OCO5)noc3-c3ccsc3)ccc2[nH]1,-3,-1,121*,1,4
Cc1ccccc1-c1nc(CN2CCC(C(=O)N3CCN(c4ccccn4)CC3)CC2)c(C)o1,-8,-14,-3,-12,2
O=C(CSCc1ccc(Cl)cc1)Nc1cc([N+](=O)[O-])ccc1O,1,91*,38,-17,2
CN(C)c1ccc(CCc2ccc(N)cc2)cc1,-2,-33,26,?,3
Cc1cc(C)c(C)c(OCCOCCNCc2ccccc2)c1,1,8,30,17,0
Cc1ccc(CSc2nc3ccncc3[nH]2)cc1,-3,-2,36,16,0
SMILES,PP1 counter,Calb FLC,CSC inhib,ALR inh,PP5 inh
CC(/C=N/NC(=O)CCn1nnc2ccccc21)=C\c1ccccc1,2,-5,-7,-4,4
O=C(c1ccc([N+](=O)[O-])o1)N(Cc1nnc(-c2ccccc2Cl)o1)C1CC1,0,·,7,-50,0
FC(F)(F)c1cc(-c2ccco2)nc(NCc2ccccc2)n1,1,9,2,98*,4
CCCn1c(SCC#N)nc2c(c1=O)C1(CCCC1)Cc1ccccc1-2,2,1,127*,-18,3
COc1ccc(C(=O)[C@H]2[C@H]3C(=O)N(c4ccc(OC(C)=O)cc4)C(=O)[C@H]3C3C=CC=NN32)cc1 (stereo partly drawn),6,3,2,-4,1
O=C(c1ccc(Cl)c(Cl)c1)N1CCN(Cc2ccc3c(c2)OCO3)CC1,2,-32,-2,-13,5
CCOc1cc(/C=C2\C(=O)NN(c3ccccc3)C2=O)cc([N+](=O)[O-])c1O,-1,95*,-12,95*,-2
COCCN=c1scc(-c2cccs2)n1/N=C(\C)c1ccco1,0,17,14,·,1
COc1ccc(N2CCN(CC(O)COc3ccc4c(c3)CCC4)CC2)cc1 (stereo not drawn),3,-8,20,97*,6
O=C(CN1CCN(c2ccccc2)CC1)Nc1ccncc1,-1,-4,-13,99*,1
COc1cc(/C=N/N=C/c2c[nH]c(=O)c(C#N)c2Nc2ccccc2)ccc1O,-4,-5,-13,78*,1
Cc1onc(-c2ccccc2Cl)c1C(=O)N1CCN=C1SCc1cccnc1,1,3,-16,99*,5
Cc1[nH]c(=O)[nH]c1CN1CCCCC1,·,-1,·,·,·
COc1ccc(CCC(=O)OCC(=O)c2c(N)n(CC(C)C)c(=O)n(C)c2=O)cc1,0,1,-4,-2,3
O=C1CCCCN1CCC(=O)N1CCCC(N2CCN(c3ccccc3)CC2)C1 (stereo not drawn),-4,4,-14,93*,0
COc1c(O)c(=O)n2c3ccccc3c3ccnc1c32,-2,-4,-9,98*,-1
COc1nc(-c2ccccc2)ccc1-c1noc(-c2ccco2)n1,-1,8,19,·,0
COC(=O)c1ccc(CSc2nnc(CNC(=O)c3ccccc3F)o2)o1,-1,0,-3,97*,0
COC(=O)NCC(c1ccco1)N1CCN(c2ccc(OC)cc2)CC1 (stereo not drawn),-4,-2,-4,89*,0
CC(Oc1ccc(Cl)cc1Cl)c1nc(-c2ccc(NC(=O)c3ccncc3)cc2)no1 (stereo not drawn),4,15,83*,·,3
CC1(C)OC(C)(C)/C(=C/Nc2ccc(O)cc2)C1=O,-1,12,2,99*,-1
O=C(N/N=C/c1cc(Cl)ccc1O)c1ccc(Br)cc1,6,·,100*,-7,0
CCOC(=O)c1c(CN2CCOCC2)n(-c2ccccc2)c2cc(Br)c(O)c(CN(C)C)c12,9,-10,-5,24,3
COc1ccc(/C=C2\SC(=N)N(c3nccs3)C2=O)cc1OC,2,3,77*,-3,1
O=c1oc2cc(O)ccc2cc1-c1nc2c(s1)CCc1ccccc1-2,-22,·,83*,-74,-14
N#Cc1c(NC(=O)c2nc3ncccn3n2)sc2c1CCCCC2,3,95*,-13,·,3
Cc1ccc2nc(=O)c(NNc3ccccc3)cnc2c1,-4,-40,·,-1,5
CCCCCC/C=C/c1ccc([C@H]2[C@H]3C=CC[C@@H](C)[C@@H]3C(=O)N2Cc2ccccc2)c(F)c1,-2,7,18,·,2
COc1cc(OC)cc(C(=O)Nc2ccc(S(=O)(=O)Nc3nc(C)cc(C)n3)cc2)c1,-3,17,-14,-4,-1
COc1cccc(/C=C/C(=O)NNC(=O)c2ccco2)c1OC,1,·,·,-1,2

# Assay outcomes from PubChem BioAssay.
